# Data taken from ChEMBL document CHEMBL3988442, “University of Dundee, Small-Polar-MMV Screening Library” (2021).
# Among all 48,000 compounds or so, about 13,000 (27%) showed an effect of 50% or more. This is one part of the list.
# Test system: Wolbachia pipientis
# Experiment: Anti-Wolbachia Cell-Based Screen
# Type: functional
# Parameters: scale not given: in the data most compounds retested in dose-response had high values
# Settings: 5 µM
row,SMILES,Percent Effect [%]
1,COc1cc(-c2cccc3c2OC(CN)C3)cc(OC)c1OC (stereo unspecified),1.955
2,NC(=O)c1cccc(CNC/C=C/c2ccccc2)c1,-6.459
3,N#Cc1c[nH]c(C(=O)N(Cc2ccc(O)cc2)CC2CC2)c1,-16.08
4,Cc1nccn1CCC1CCCCN1Cc1cccc(CCN)c1 (stereo unspecified),-7.51
5,CC(C)(C)NC(=O)[C@@H]1CNC[C@]12Cc1ccccc1C(=O)N2,114.2
6,CC1(C)CC1(C(=O)N1CC(c2cccnc2)C1)c1ccccc1F (stereo unspecified),-22.23
7,O=C(c1ccnc(CC2COc3ccccc3C2)c1)N1CCCC1 (stereo unspecified),99.57
8,COc1c(C)cnc(CN(C)C(=O)c2cccc(NC(N)=O)c2)c1C,7.754
9,O=C([C@H]1C[C@@H]2CN(c3ncc(F)cn3)C[C@H]1O2)N1CCOCC1,99.35
10,O=C(NCC1CC1)C1CN(C(=O)c2cccnc2)CC12CCOCC2 (stereo unspecified),0.4189
11,O=C(O)[C@@H]1OCC(=O)N(Cc2cccc(Cl)c2)[C@@H]1c1ccccc1,105.3
12,C[C@@H]1CN(Cc2ccccc2)CCN1C(=O)NCc1nccs1,-1.817
13,O=C(Cn1cccn1)NCC(c1cccs1)N1CCCC1 (stereo unspecified),-1.128
14,O=C(c1ccco1)N1CCC2(CC1)C(=O)NCCN2CC1CC1,0.967
15,COCC(=O)N1CCC2(CC1)CC(OC)c1ccc(F)cc12 (stereo unspecified),-1.265
16,Cc1ccc(S(C)(=O)=O)cc1C(=O)N(C)Cc1ccco1,9.899
17,CCCn1nc(C)c2c1NC(=O)CC2c1ccc(CN2CCCC2)s1 (stereo unspecified),1.67
18,CC1(C)CNC(=O)c2nc(C3CCN(C(=O)C4CC4)CC3)[nH]c2C1,-1.461
19,CN(Cc1cc2c(cc1OC(F)F)OCO2)Cc1nccn1C,-0.8901
20,CC(C)c1nccn1-c1cncc(C2CCCN(C3CCCC3)C2)n1 (stereo unspecified),108
21,CN1CCC(n2nc(Cc3cccc(Cl)c3)nc2Cn2ccnc2)CC1,-3.422
22,O=C(NCc1nnc2n1CCCCC2)N(Cc1ccccn1)C1CC1,-22.11
23,Cc1nc(C)n(C2CCCN(C(=O)CCOC(C)C)C2)n1 (stereo unspecified),104.7

row,SMILES,Percent Effect [%]
1,CN(C)c1ncc(I)c(C2CCCCN2S(C)(=O)=O)n1 (stereo unspecified),26.22
2,CCC(=O)N1CCCCC1c1nc(N(C)C)ncc1-c1cc(C)no1 (stereo unspecified),127.9
3,O=C(CN1CCCC(CO)C1)NCCOc1cccc(Cl)c1 (stereo unspecified),0.8563
4,CNC(=O)c1cc2c(nc1NCC(C)C)CCN(S(C)(=O)=O)CC2,-6.713
5,Cc1noc(C2CCCN(C(=O)c3ccc(Br)o3)C2)n1 (stereo unspecified),-1.818
6,O=C(N1CCOCC(O)C1)C1(c2ccc(Cl)cc2)CCC1 (stereo unspecified),-14.09
7,COc1ccc(CNC2CCN(c3ccccc3)C2)c(OC)c1OC (stereo unspecified),-16.13
8,CC[C@@H]1N(Cc2nccs2)CCC[C@]12CCC(=O)N2C.O=C(O)C(F)(F)F,109.2
9,Cc1oc(C)c(C(=O)N2CCN(Cc3cscn3)CC2)c1C,159.3
10,Cc1cc2cc(Nc3c(C#N)c(=O)n(C)c(=O)n3C)ccc2[nH]1,4.966
11,Cc1ccc(CN2CCC3(CCN(S(=O)(=O)c4ccccc4)C3)C2)o1 (stereo unspecified),-12.36
12,O=C(c1cscn1)N1CCc2ncnc(-c3ccncc3)c2CC1,110.3
13,Cc1ccc(CN2CCN(c3ncccc3C(N)=O)CC2CCO)cc1 (stereo unspecified),0.06546
14,CCn1cnnc1C1CCN(C(=O)c2ccc3ccccc3n2)CC1,136.7
15,COCc1nc(C2CC2)nn1-c1cc(Cl)ccc1OC,-14.4
16,CC(C)CC1SCC(=O)Nc2c1cnn2-c1ccc(F)cc1 (stereo unspecified),52.58
17,CN1CCCN(C(=O)c2nc3c(s2)CCCN3CC2CC2)CC1,15.57
18,O=C(CC1CC1)N(Cc1cccnc1)CC1CCN(C2CCCC2)CC1,-16.06
19,CC(=O)NCc1ccc(C(=O)N2CCCC2c2cnn(C)c2)cc1 (stereo unspecified),89.24
20,CN(C)CCOCC1CN(C(=O)c2ccnnc2)Cc2ccnn2C1.O=C(O)C(F)(F)F.O=C(O)C(F)(F)F (stereo unspecified),5.316
21,NC(=O)N1CCCN(C2CCc3ccc(F)cc32)CC1 (stereo unspecified),-19.72
22,Cn1ccnc1CN1CCCC(CCc2ccc(F)c(F)c2)C1 (stereo unspecified),5.156
23,NC(=O)N1CCC2(CCN(Cc3cccc(F)c3)CC2)CC1.O=C(O)C(F)(F)F,7.684

row,SMILES,Percent Effect [%]
1,O=C(N[C@@H]1CC[C@@H](N2CCCC2)[C@@H]1O)c1cc2ccccc2[nH]1,132.3
2,Cc1c[nH]nc1C1CCCN(c2cnccn2)C1 (stereo unspecified),152.5
3,COc1ccc(CCC2CCCCN2)cc1OC (stereo unspecified),89.4
4,CN(Cc1ccco1)C(=O)c1ccc(=O)n(C)c1,12.27
5,Cc1csc(CNC(=O)NCC(O)c2ccc(F)cc2)n1 (stereo unspecified),8.268
6,CN(C)c1ccc2c(c1)CN(C(=O)c1c[nH]cn1)C2c1cnco1 (stereo unspecified),3.646
7,Cc1oncc1C(=O)N1CCc2ncnc(-c3cnn(C)c3)c2CC1.O=C(O)C(F)(F)F,102.6
8,CC(=O)N1CCC2(CC1)CN(C)C(=O)C[C@H]2C(F)(F)F.Cl,-12.08
9,O=C(c1cccc2c1OCCO2)N1CCCC(n2cccn2)C1 (stereo unspecified),108.1
10,CC(=O)N1CCCc2cc(NC(=O)NCCc3cnn(C)c3)ccc21,-10.98
11,CNC(=O)C(C)(C)N1CCC[C@H]1C(=O)NCCN1CCCC1.Cl.Cl,7.406
12,CNc1ncc(CN(C)c2nc(C3CCCC3)nc3c2cnn3C)cn1,113.7
13,CN(Cc1nc(CC2CC2)no1)CC1COc2ccccc2O1 (stereo unspecified),-4.512
14,O=C(CCn1ccccc1=O)N1CCN(Cc2cccc(Cl)c2)CC1,-6.995
15,CN(C)Cc1nnc(C2CCN(c3ncccc3Cl)CC2)n1C1CC1,-16.88
16,Cc1nn(-c2ccccc2)nc1C(=O)NCC(c1ccco1)N(C)C (stereo unspecified),-4.253
17,Fc1ccc(CN2CCO[C@H]3[C@H](OCCN4CCCC4)CC[C@@H]32)cc1.O=C(O)C(F)(F)F.O=C(O)C(F)(F)F,-15.45
18,CCOC(=O)N1CCN(C(=O)c2sc(-c3ccccc3F)nc2C)CC1,4.725
19,CN1CCC(N(Cc2ccco2)S(=O)(=O)c2ccc(Cl)cc2)CC1,18.55
20,CN1CCN(C2CCN(Cc3noc(-c4ccccc4)n3)CC2)C1=O,-0.9175
21,Cc1ccc(C2COCCN2C(=O)c2ccc(N(C)C)cc2)o1 (stereo unspecified),16.04
22,Cc1ccccc1C1CCN(CCn2cc(-c3nccs3)nn2)C1 (stereo unspecified),-6.567
23,CC(C)N(C)C(=O)CSCc1ccc(S(=O)(=O)N(C)C)o1,-4.323

row,SMILES,Percent Effect [%]
1,CC(C)C1CN(c2ncc(F)cn2)CCC(=O)N1Cc1ccc(F)cc1 (stereo unspecified),23.16
2,CS(=O)(=O)NC[C@]12COC[C@H]1CN(C(=O)Cc1ccccc1F)C2,6.41
3,O=C(NC1(c2nccs2)CCCC1)c1[nH]nc(C2CC2)c1Cl,-0.1495
4,CC(=O)N(Cc1noc(C)n1)C1CCN(Cc2ccon2)C1 (stereo unspecified),2.71
5,Cc1nnc(C(C)N2CCN(Cc3ccc4c(c3)OCO4)CC2)o1 (stereo unspecified),12.94
6,CNC(=O)[C@@H]1C[C@@H](N)CN1Cc1cc2cc(C)cc(C)c2[nH]c1=O,3.33
7,COCCC(=O)N1CCN(C)c2ncccc2C1,-0.6435
8,COc1ccccc1NCC(=O)NCc1ccc(-c2ccn[nH]2)cc1,-17.15
9,Cc1ccc(C)c2c(O)cc(CNCCNC(=O)C(C)C)nc12,-21.09
10,CC(NC(=O)NCc1cccnc1N(C)C)c1cccs1 (stereo unspecified),91.27
11,O=C(O)C(F)(F)F.O=C1CCCC2(CCN(C(=O)c3ccccn3)CC2)N1,4.079
12,CS(=O)(=O)N1C[C@H]2CCCN(Cc3nccs3)[C@H]2C1.O=C(O)C(F)(F)F,1.749
13,O=C1NCCN(CC2CCCCC2)C1CC(=O)N1CCc2n[nH]cc2C1 (stereo unspecified),-15.6
14,c1cnn(CC2CCCN2Cc2nc(C3CC3)no2)c1 (stereo unspecified),112.2
15,CCCc1nc(CN2CCc3c(ncn3C3CC3)C2)cs1,72.74
16,Br.Cc1ccc(OCCCSC2=NCCN2)cc1,5.255
17,O=c1[nH]nc2c(N3CCOCC3)nccn12,105.6
18,COCCN1CC(O)CN(C(=O)c2cccc(C(F)(F)F)c2)CC1=O (stereo unspecified),96.14
19,Cc1nc(C)n(CC2CN(c3ncccn3)Cc3nccn3C2)n1 (stereo unspecified),9.978
20,Cc1csc(CCNC(=O)C2CCCN(C3CCOCC3)C2)n1 (stereo unspecified),-10.65
21,CCCc1nnc(N2CCN(c3ccccc3F)CC2)o1,104.4
22,CCN(CCn1cccn1)Cc1nc(-c2cccs2)oc1C,6.026
